Laboratory results as given in PubChem BioAssay (Tox21).
A number with no mark means an inactive call. Results filed as inconclusive are left out. Entries that show only a call come without a potency. Activity calls are given as the source filed them. Calls come from the whole dose curve; as a rule, active = well fitted curve in the direction sought with a large enough effect in the repeat runs; inconclusive = weak or mixed curves; inactive = no such curve, though single readings can be large; an effect the other way counts as inactive or inconclusive.

Experiments:
[1] = qHTS RealTime-Glo MT Cell Viability Assay in HEK293 cells - 16 hour (AID 1224872); note: top concentration of the series differs between compounds; nearly all actives have a fitted effect of over 50% in size
Procedure, shortened: (§1)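 HEK293 cells were seeded at 600 cells/well together with NanoLuc luciferase and cell-permeant prosubstrate, preincubated 5 h at 37 C/5% CO2, then given compound in DMSO by pintool. Luminescence from viable-cell prosubstrate reduction was read repeatedly over 40 h.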

[2] = qHTS RealTime-Glo MT Cell Viability Assay in HepG2 cells - 8 hour (AID 1224873); note: nearly all actives have a fitted effect of over 55% in size
Procedure, shortened: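 Real-time viability: cells seeded at 600 per well together with NanoLuc and cell-permeant prosubstrate, compounds added after 5 h incubation. Luminescence tracked at 0, 8, 16, 24, 32 and 40 h of exposure.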

[3] = A CellTox Green Cytotoxicity Assay to monitor cytotoxicity in HEK293 cells - 24 hour (AID 1224875); note: series mostly up to about 77 µM; nearly all actives have a fitted effect of over 45% in size
Procedure, shortened: (§2)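 Read-out: fluorescence of a cell-impermeant cyanine dye staining DNA of dead cells, proportional to cytotoxicity. HEK293, 600 cells/well with reagent, compound (23 nL DMSO) added after 5 h; reads at 0, 8, 16, 24, 32, 40 h.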

[4] = A CellTox Green Cytotoxicity Assay to monitor cytotoxicity in HepG2 cells - 16 hour (AID 1224876); note: nearly all actives have a fitted effect of over 45% in size; note: potency is the fitted concentration of half-maximal effect
Procedure, shortened: (§3)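 HepG2, 600 cells/well premixed w/ CellTox Green; 5 h settle, 37 C/5% CO2; pintool cpd add (DMSO); 37 C, 40 h; fluorescence read at 0, 8, 16, 24, 32, 40 h.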

[5] = qHTS RealTime-Glo MT Cell Viability Assay in HepG2 cells - 32 hour (AID 1224877); note: nearly all actives have a fitted effect of over 55% in size
Procedure, shortened: (§4)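 HepG2 cells were seeded at 600 cells/well together with NanoLuc luciferase and a cell-permeant prosubstrate, preincubated 5 h at 37 C/5% CO2, then pin-dosed with compounds in DMSO. Nonlytic luminescence from viable cells was read at each time point.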

[6] = A CellTox Green Cytotoxicity Assay to monitor cytotoxicity in HepG2 cells - 24 hour (AID 1224878); note: nearly all actives have a fitted effect of over 45% in size; note: potency is the fitted concentration of half-maximal effect
Procedure, shortened: as §3

[7] = A CellTox Green Cytotoxicity Assay to monitor cytotoxicity in HepG2 cells - 40 hour (AID 1224879); note: nearly all actives have a fitted effect of over 40% in size; note: potency is the fitted concentration of half-maximal effect
Procedure, shortened: as §3

[8] = qHTS RealTime-Glo MT Cell Viability Assay in HEK293 cells - 0 hour (AID 1224880); note: top concentration of the series differs between compounds; nearly all actives have a fitted effect of over 45% in size
Procedure, shortened: (§5)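 Luminescence readout at each listed time point; HEK293, 600 cells/well, RealTime-Glo MT reagent added with cells; compounds pinned (23 nL in DMSO) after 5 h at 37 C; continuous culture at 37 C.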

[9] = A CellTox Green Cytotoxicity Assay to monitor cytotoxicity in HepG2 cells - 0 hour (AID 1224882); note: nearly all actives have a fitted effect of over 35% in size
Procedure, shortened: as §3

[10] = A CellTox Green Cytotoxicity Assay to monitor cytotoxicity in HepG2 cells - 32 hour (AID 1224883); note: nearly all actives have a fitted effect of over 50% in size
Procedure, shortened: as §3

[11] = qHTS RealTime-Glo MT Cell Viability Assay in HepG2 cells - 16 hour (AID 1224885); note: nearly all actives have a fitted effect of over 50% in size
Procedure, shortened: as §4

[12] = qHTS RealTime-Glo MT Cell Viability Assay in HEK293 cells - 24 hour (AID 1224886); note: nearly all actives have a fitted effect of over 50% in size; note: potency is the fitted concentration of half-maximal effect
Procedure, shortened: as §1

[13] = qHTS RealTime-Glo MT Cell Viability Assay in HEK293 cells - 8 hour (AID 1224887)
Procedure, shortened: as §5

[14] = qHTS RealTime-Glo MT Cell Viability Assay in HepG2 cells - 0 hour (AID 1224889); note: nearly all actives have a fitted effect of over 50% in size; note: potency is the fitted concentration of half-maximal effect
Procedure, shortened: as §4

[15] = A CellTox Green Cytotoxicity Assay to monitor cytotoxicity in HepG2 cells - 8 hour (AID 1224890); note: nearly all actives have a fitted effect of over 45% in size
Procedure, shortened: as §3

[16] = A CellTox Green Cytotoxicity Assay to monitor cytotoxicity in HEK293 cells - 40 hour (AID 1224871); note: nearly all actives have a fitted effect of over 45% in size
Procedure, shortened: as §2

[17] = A CellTox Green Cytotoxicity Assay to monitor cytotoxicity in HEK293 cells - 32 hour (AID 1224881); note: nearly all actives have a fitted effect of over 40% in size
Procedure, shortened: as §2

[18] = A CellTox Green Cytotoxicity Assay to monitor cytotoxicity in HEK293 cells - 8 hour (AID 1224884); note: nearly all actives have a fitted effect of over 35% in size
Procedure, shortened: as §2

[19] = A CellTox Green Cytotoxicity Assay to monitor cytotoxicity in HEK293 cells - 16 hour (AID 1224888); note: nearly all actives have a fitted effect of over 35% in size
Procedure, shortened: as §2

[20] = qHTS RealTime-Glo MT Cell Viability Assay in HEK293 cells - 40 hour (AID 1224874); settings: RealTime-Glo luminescence; max response: hits give low values; note: nearly all actives have a fitted effect of over 50% in size; note: potency is the fitted concentration of half-maximal effect
Procedure, shortened: as §5

Structure (SMILES): CN1C(=S)CN=C(c2ccccc2)c2cc(Cl)ccc21
- Potency [1]: inactive
- Potency [2]: inactive
- Potency [3]: inactive
- Potency [4]: inactive
- Potency [5]: inactive
- Potency [6]: inactive
- Potency [7]: inactive
- outcome [8]: inactive
- outcome [9]: inactive
- Potency [10]: inactive
- Potency [11]: inactive
- Potency [12]: inactive
- Potency [13]: inactive
- Potency [14]: inactive
- Potency [15]: inactive

Structure (SMILES): CC1COC2(c3ccccc3Cl)c3cc(Cl)ccc3NC(=O)CN12 (stereo unspecified)
- Potency [16]: inactive
- Potency [2]: inactive
- Potency [3]: inactive
- Potency [4]: inactive
- Potency [5]: inactive
- Potency [6]: inactive
- outcome [8]: inactive
- Potency [17]: inactive
- outcome [9]: inactive
- Potency [18]: inactive
- Potency [11]: inactive
- Potency [13]: inactive
- Potency [19]: inactive
- Potency [14]: inactive
- Potency [15]: inactive

Structure (SMILES): COc1ccc2c(c1OC)CN1CCc3cc4c(cc3C1C2)OCO4 (stereo unspecified)
- Potency [16]: inactive
- Potency [2]: inactive
- Potency [3]: inactive
- Potency [4]: inactive
- Potency [5]: inactive
- Potency [6]: inactive
- Potency [7]: inactive
- outcome [8]: inactive
- Potency [17]: inactive
- outcome [9]: inactive
- Potency [10]: inactive
- Potency [18]: inactive
- Potency [13]: inactive
- Potency [19]: inactive
- Potency [14]: inactive
- Potency [15]: inactive

Structure (SMILES): O=P(O)(Oc1ccccc1)Oc1ccccc1
- Potency [16]: inactive
- Potency [2]: inactive
- max response [20]: 11.6%
- Potency [3]: inactive
- Potency [4]: inactive
- Potency [5]: inactive
- Potency [6]: inactive
- Potency [7]: inactive
- outcome [8]: inactive
- Potency [17]: inactive
- outcome [9]: inactive
- Potency [10]: inactive
- Potency [18]: inactive
- Potency [11]: inactive
- Potency [19]: inactive
- Potency [14]: inactive
- Potency [15]: inactive

Structure (SMILES): OC(c1ccc(F)cc1)(c1cncnc1)c1ccccc1Cl (stereo unspecified)
- Potency [1]: inactive
- Potency [2]: inactive
- max response [20]: -29.2%
- Potency [3]: inactive
- Potency [4]: inactive
- Potency [5]: inactive
- Potency [6]: inactive
- Potency [7]: inactive
- outcome [8]: inactive
- outcome [9]: inactive
- Potency [10]: inactive
- Potency [11]: inactive
- Potency [12]: inactive
- Potency [13]: inactive
- Potency [19]: inactive
- Potency [14]: inactive
- Potency [15]: inactive

Structure (SMILES): CCCCc1ccc(O)cc1
- Potency [2]: inactive
- Potency [20]: 15.5 µM (active)
- Potency [3]: inactive
- Potency [4]: 21.8 µM (active)
- Potency [5]: inactive
- Potency [6]: 21.8 µM (active)
- Potency [7]: 21.8 µM (active)
- outcome [8]: inactive
- Potency [17]: inactive
- outcome [9]: inactive
- Potency [18]: inactive
- Potency [11]: inactive
- Potency [12]: 19.5 µM (active)
- Potency [19]: inactive
- Potency [15]: inactive

Structure (SMILES): Nc1cc(Cl)ccc1O
- Potency [16]: inactive
- Potency [2]: inactive
- max response [20]: -11.2%
- Potency [4]: inactive
- Potency [5]: inactive
- Potency [6]: inactive
- Potency [7]: inactive
- outcome [8]: inactive
- Potency [17]: inactive
- outcome [9]: inactive
- Potency [10]: inactive
- Potency [18]: inactive
- Potency [11]: inactive
- Potency [12]: inactive
- Potency [19]: inactive
- Potency [14]: inactive
- Potency [15]: inactive

Structure (SMILES): [As]#[In]
- Potency [16]: inactive
- Potency [2]: inactive
- Potency [4]: inactive
- Potency [5]: inactive
- outcome [8]: inactive
- Potency [17]: inactive
- outcome [9]: inactive
- Potency [18]: inactive
- Potency [11]: inactive
- Potency [19]: inactive
- Potency [14]: inactive
- Potency [15]: inactive

Structure (SMILES): CC(COc1ccc(Oc2ccccc2)cc1)Oc1ccccn1 (stereo unspecified)
- Potency [16]: inactive
- Potency [2]: inactive
- Potency [4]: inactive
- Potency [5]: inactive
- Potency [6]: inactive
- Potency [7]: inactive
- outcome [8]: inactive
- Potency [17]: inactive
- outcome [9]: inactive
- Potency [10]: inactive
- Potency [11]: inactive
- Potency [19]: inactive
- Potency [14]: inactive
- Potency [15]: inactive

Structure (SMILES): C[C@]1(O)CC[C@H]2[C@@H]3CCC4=CC(=O)CC[C@]4(C)[C@@]3(F)[C@@H](O)C[C@@]21C
- Potency [16]: inactive
- Potency [1]: inactive
- Potency [2]: inactive
- Potency [4]: inactive
- Potency [5]: inactive
- Potency [6]: inactive
- Potency [7]: inactive
- Potency [17]: inactive
- outcome [9]: inactive
- Potency [18]: inactive
- Potency [11]: inactive
- Potency [12]: inactive
- Potency [19]: inactive
- Potency [14]: 12.4 µM (active)
- Potency [15]: inactive

Structure (SMILES): CCSC(=O)N(CC)C1CCCCC1
- Potency [1]: inactive
- Potency [2]: inactive
- max response [20]: -0.642%
- Potency [3]: inactive
- Potency [4]: inactive
- Potency [5]: inactive
- Potency [6]: inactive
- Potency [7]: inactive
- outcome [8]: inactive
- outcome [9]: inactive
- Potency [10]: inactive
- Potency [18]: inactive
- Potency [11]: inactive
- Potency [12]: inactive
- Potency [13]: inactive
- Potency [19]: inactive
- Potency [14]: inactive
- Potency [15]: inactive
